In PubChem BioAssay (EPA / NIEHS):
“And” between values parts separate entries of the source, which are not always exact repeats. Equal entries are not always repeated. Inconclusive results are not listed. The source made the active and inactive calls. The calls were made as follows: active = hit-call score of the fitted dose curve at least 0.9, where 1 is the maximum; inconclusive = response in the unintended direction; inactive = score below 0.9.

What follows are compounds tested against Sodium channel protein type 1 subunit alpha (Rattus norvegicus) (UniProt P04774) (assay: NVS_IC_rNaCh_site2: NovaScreen (NVS) Ion Channel Assay for rat Sodium Channel, Site 2 (NaCh) (AID 2283322);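 also: hit means loss of radioligand binding signal relative to DMSO so AC50 marks displacement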).
In short: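 Initial duplicate single-point testing at 25 uM, followed by concentration-response runs for actives. Binding of radioligand to rat forebrain membranes quantified after 1 h via filter-based radiodetection.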

Row | Compound | AC50 | outcome
1 | CCCCCCCCOC(=O)c1cc(O)c(O)c(O)c1 | 17.7 µM (active) | –
2 | CC[C@H](NC(=O)c1cc(F)ccc1NS(=O)(=O)c1cccc2cccnc12)c1ccccc1 | – | inactive
3 | CCCCCCCCCCCC[N+](C)(C)C | 13 µM (active) | –
4 | NC(=O)c1nc(-c2cccc(-c3cc(F)ccc3OCC(F)(F)C(F)(F)F)c2)n[nH]1 | 0.574 µM (active) | –

These compounds were tested against rat Thyrotropin Releasing Hormone Receptor (TRH), Trhr (gene 25570) (UniProt Q01717) (assay: NVS_GPCR_rTRH: NovaScreen (NVS) G Protein-Coupled Receptor Assay for rat Thyrotropin Releasing Hormone Receptor (TRH) (AID 2283329);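 also: hit means lower bound tracer signal versus DMSO baseline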).
In short: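 Cell-free radioligand binding on rat forebrain membranes; bound tracer measured by filter-based scintillation counting 4 hours after dosing. Loss of signal versus DMSO baseline indicates displacement; primary screen at 25 uM in duplicate, actives then run in concentration series.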

rat Thyrotropin Releasing Hormone Receptor (TRH), Trhr (gene 25570), sequence (Q01717 whole entry, looked up): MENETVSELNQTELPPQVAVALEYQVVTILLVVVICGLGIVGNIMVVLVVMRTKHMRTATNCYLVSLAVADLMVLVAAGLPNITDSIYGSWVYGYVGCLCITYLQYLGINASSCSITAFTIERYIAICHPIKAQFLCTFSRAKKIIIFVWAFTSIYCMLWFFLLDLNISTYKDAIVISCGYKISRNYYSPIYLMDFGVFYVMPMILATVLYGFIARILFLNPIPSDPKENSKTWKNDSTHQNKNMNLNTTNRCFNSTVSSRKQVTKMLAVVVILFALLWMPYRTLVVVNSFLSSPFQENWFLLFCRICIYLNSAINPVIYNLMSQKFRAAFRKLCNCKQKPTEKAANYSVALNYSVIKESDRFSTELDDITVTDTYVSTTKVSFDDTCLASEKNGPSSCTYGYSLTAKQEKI

Row | Compound | outcome
5 | Cc1oc2c(NC(=O)c3c(Cl)cccc3Cl)cccc2c1C(C)(C)O | inactive
6 | CCCCCc1ccc(N)cc1 | inactive
7 | O=C1CCC(C2CCCCC2)CC1 | inactive

These compounds were tested against rat Peripheral-type Benzodiazepine Receptor (PBR), Tspo (gene 24230) (UniProt P16257) (assay: NVS_MP_rPBR: NovaScreen (NVS) Membrane Protein Assay for rat Peripheral-type Benzodiazepine Receptor (PBR) (AID 2283335)).
In short: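 Competitive displacement of specific radioligand from rat kidney membrane PBR, read by filtration and scintillation after 1 h. Compounds first tested at 25 uM in duplicate, then in concentration series; signal loss relative to DMSO.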

rat Peripheral-type Benzodiazepine Receptor (PBR), Tspo (gene 24230), sequence (P16257 whole entry, looked up): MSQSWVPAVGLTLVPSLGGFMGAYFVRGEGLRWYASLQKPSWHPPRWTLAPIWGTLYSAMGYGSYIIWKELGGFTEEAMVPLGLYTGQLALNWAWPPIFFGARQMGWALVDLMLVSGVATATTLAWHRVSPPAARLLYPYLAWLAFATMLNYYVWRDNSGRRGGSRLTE

Row | Compound | AC50 | outcome
8 | CCCCCCCCOC(=O)c1cc(O)c(O)c(O)c1 | 2.82 µM (active) | –
9 | Cc1oc2c(NC(=O)c3c(Cl)cccc3Cl)cccc2c1C(C)(C)O | 2.5 µM (active) | –
10 | O=c1c(-c2ccc(O)cc2)coc2cc(O)cc(O)c12 | – | inactive
11 | CCCCOC(=O)c1ccc(O)cc1 | 3 µM (active) and 25 µM (active) | –
12 | CC[C@H](NC(=O)c1cc(F)ccc1NS(=O)(=O)c1cccc2cccnc12)c1ccccc1 | 0.0869 µM (active) | –
13 | OC12N=C(c3ccccc3)SC1Cc1cc(Cl)ccc12 (configuration not stated) | 6.16 µM (active) | –
14 | CC(C)(O)c1ccc(CNC(=O)c2cccnc2Oc2ccc3nonc3c2)cc1 | 7.64 µM (active) | –
15 | NC(=O)c1nc(-c2cccc(-c3cc(F)ccc3OCC(F)(F)C(F)(F)F)c2)n[nH]1 | 5.7 µM (active) | –
16 | Cc1ccc2oc(CN(Cc3ccccc3)C(=O)Nc3c(F)cc(F)cc3F)c(-c3ccc(Cl)cc3)c2c1 | 4.2 µM (active) | –
17 | CCCCOC(=O)CC(CC(=O)OCCCC)(OC(C)=O)C(=O)OCCCC | – | inactive
18 | Cc1c2ccccc2c(C)c2c1ccc1ccccc12 | 1.69 µM (active) | –

Each compound was assayed against bovine Gamma-Aminobutyric Acid Type A Receptor Agonist (GABAR Agonist), GABRA1 (gene 780973) (UniProt P08219) (assay: NVS_LGIC_bGABAR_Agonist: NovaScreen (NVS) Ligand-Gated Ion Channel Assay for bovine Gamma-Aminobutyric Acid Type A Receptor Agonist (GABAR Agonist) (AID 2283338)).
In short: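 Radioligand binding to bovine cerebellar membranes in agonist format, read by filter-based scintillation counting after 1 h. Primary screen in duplicate at 25 uM, with actives followed in concentration series. Gain of signal versus DMSO.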

bovine Gamma-Aminobutyric Acid Type A Receptor Agonist (GABAR Agonist), GABRA1 (gene 780973), sequence (P08219 whole entry, looked up): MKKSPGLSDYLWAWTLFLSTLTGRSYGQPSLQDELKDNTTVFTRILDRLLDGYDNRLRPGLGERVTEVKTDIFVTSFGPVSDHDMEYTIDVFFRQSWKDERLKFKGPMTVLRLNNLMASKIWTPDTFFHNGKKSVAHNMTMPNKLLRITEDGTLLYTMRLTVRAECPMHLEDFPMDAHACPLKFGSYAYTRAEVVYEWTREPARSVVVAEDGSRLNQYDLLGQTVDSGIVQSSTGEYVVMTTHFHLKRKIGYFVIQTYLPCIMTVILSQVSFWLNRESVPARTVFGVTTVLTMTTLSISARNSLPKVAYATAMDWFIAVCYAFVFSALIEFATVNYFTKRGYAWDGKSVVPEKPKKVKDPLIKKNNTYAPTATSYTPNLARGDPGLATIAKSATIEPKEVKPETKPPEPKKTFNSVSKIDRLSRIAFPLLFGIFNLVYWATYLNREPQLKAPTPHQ

Row | Compound | outcome | AC50
19 | Cc1cccc2ccccc12 | inactive | –
20 | O=C1O[C@H]([C@@H](O)CO)C(O)=C1O | inactive | –
21 | Cc1ccc(C(C)C)cc1 | inactive | –
22 | CC(C)(c1cc(Br)c(O)c(Br)c1)c1cc(Br)c(O)c(Br)c1 | – | 44.4 µM (active)
